Source: PubChem BioAssay (EPA / NIEHS)
Results filed as inconclusive are left out. Activity calls are given as the source filed them. Rule for the calls: active = hit-call score of the fitted dose curve at least 0.9, where 1 is the maximum; inconclusive = response in the unintended direction; inactive = score below 0.9.

biological target: PGR (gene 5241) (UniProt P06401); experiment: NVS_NR_hPR: NovaScreen (NVS) Nuclear Receptor Binding Assay for human Progestron Receptor (PR) (AID 2283360);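 note: active means loss of bound radioligand signal versus DMSO baseline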
Sequence (P06401 whole entry, looked up): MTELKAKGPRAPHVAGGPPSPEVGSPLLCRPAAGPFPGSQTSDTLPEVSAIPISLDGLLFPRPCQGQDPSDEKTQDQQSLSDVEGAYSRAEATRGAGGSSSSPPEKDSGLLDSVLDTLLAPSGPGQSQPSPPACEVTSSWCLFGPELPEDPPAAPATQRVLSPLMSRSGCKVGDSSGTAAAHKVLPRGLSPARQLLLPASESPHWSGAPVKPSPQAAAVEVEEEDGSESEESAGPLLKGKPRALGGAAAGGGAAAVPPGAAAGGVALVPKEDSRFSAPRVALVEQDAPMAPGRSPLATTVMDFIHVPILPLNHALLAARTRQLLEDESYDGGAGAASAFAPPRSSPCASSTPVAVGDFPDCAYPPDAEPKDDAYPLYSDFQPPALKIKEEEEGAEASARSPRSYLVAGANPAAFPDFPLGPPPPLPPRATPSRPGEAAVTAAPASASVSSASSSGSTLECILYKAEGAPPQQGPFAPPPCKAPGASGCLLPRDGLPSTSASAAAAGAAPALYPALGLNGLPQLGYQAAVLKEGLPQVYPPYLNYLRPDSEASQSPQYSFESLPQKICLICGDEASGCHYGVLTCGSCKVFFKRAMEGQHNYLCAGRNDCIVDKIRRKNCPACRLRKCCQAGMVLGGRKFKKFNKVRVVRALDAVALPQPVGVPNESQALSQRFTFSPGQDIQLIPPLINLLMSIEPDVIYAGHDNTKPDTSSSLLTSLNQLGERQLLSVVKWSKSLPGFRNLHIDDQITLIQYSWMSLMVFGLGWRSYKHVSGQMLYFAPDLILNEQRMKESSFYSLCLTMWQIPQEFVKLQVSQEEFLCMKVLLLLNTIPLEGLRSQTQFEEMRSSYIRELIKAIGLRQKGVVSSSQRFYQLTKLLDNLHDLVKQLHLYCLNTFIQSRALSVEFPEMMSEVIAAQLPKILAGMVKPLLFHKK
Summary of the method: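 T47D-derived receptor preparation, cell-free, with tritiated or iodinated radioligand displacement measured by scintillation 18 h post-dosing. Single 25 uM duplicate screen, then concentration series; signal loss relative to DMSO.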

SMILES	outcome	AC50
CCOP(=O)(OCC)Oc1cc(C)nc(C(C)C)n1	inactive	
CCOP(=S)(OCC)Oc1ccc2c(C)c(Cl)c(=O)oc2c1		1.13 µM (active)
CCCSP(=O)(OCC)Oc1ccc(Br)cc1Cl (centres undefined)		25 µM (active)
CC1(C(=O)Nc2ccc(O)c(Cl)c2Cl)CCCCC1	inactive	
C[Si](Cn1cncn1)(c1ccc(F)cc1)c1ccc(F)cc1	inactive	
CCOP(=S)(OCC)Oc1cc(C)nc(C(C)C)n1	inactive	
CCC(CC)Nc1c([N+](=O)[O-])cc(C)c(C)c1[N+](=O)[O-]	inactive	
CNc1cnn(-c2cccc(C(F)(F)F)c2)c(=O)c1Cl	inactive	
CC[C@H](C)[C@H]1O[C@]2(C=C[C@@H]1C)C[C@@H]1C[C@@H](C/C=C(\C)[C@@H](O[C@H]3C[C@H](OC)[C@@H](O[C@H]4C[C@H](OC)[C@@H](NC)[C@H](C)O4)[C@H](C)O3)[C@@H](C)/C=C/C=C3\CO[C@@H]4[C@H](O)C(C)=C[C@@H](C(=O)O1)[C@]34O)O2	inactive	
CCCCN(CC)c1c([N+](=O)[O-])cc(C(F)(F)F)cc1[N+](=O)[O-]	inactive	
CC(C1CC1)C(O)(Cn1cncn1)c1ccc(Cl)cc1 (centres undefined)	inactive	
CCOC(=O)CC(SP(=O)(OC)OC)C(=O)OCC (centres undefined)	inactive	
CNC(=O)ON=C(C)SC	inactive	
CCCOCC(=Nc1ccc(Cl)cc1C(F)(F)F)n1ccnc1	inactive	
